Screening data from PubChem BioAssay.
SMN2 splice up = enhancers of SMN2 splice variant expression; Potency, µM (titrated, usually from 46.1 µM), without a hit: at the highest dose activity change, positive = activation, most hits filed as activators; 2.8% of 210,000 active; HEK293 SMN2-luciferase splicing reporter, luminescence, 30-36 h; further: % of control where 0% means no effect; nearly all actives have a fitted effect of over 55% in size
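HEK293 cells carry an SMN2 minigene-luciferase reporter in which exon 7 inclusion puts luciferase in frame. Cells were seeded at 2000 cells/well, attached for 10-12 hours, then exposed to compounds for 30-36 hours at 37C before ONE-Glo luminescence.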
FLuc modulator = counter-screen for miR-21 project: firefly luciferase inhibitors or activators; 6.9% of 360,000 active; Potency, µM (series often up to 57.5 µM), inactives show at the top dose activity change, negative = inhibition, actives largely listed as inhibitors; purified FLuc, Km substrates, luminescence inhibition;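 further: plate controls were vehicle for no effect and reference inhibitor for full effect; nearly all actives have a fitted effect of over 55% in size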
Target sequence (P08659 whole entry, looked up): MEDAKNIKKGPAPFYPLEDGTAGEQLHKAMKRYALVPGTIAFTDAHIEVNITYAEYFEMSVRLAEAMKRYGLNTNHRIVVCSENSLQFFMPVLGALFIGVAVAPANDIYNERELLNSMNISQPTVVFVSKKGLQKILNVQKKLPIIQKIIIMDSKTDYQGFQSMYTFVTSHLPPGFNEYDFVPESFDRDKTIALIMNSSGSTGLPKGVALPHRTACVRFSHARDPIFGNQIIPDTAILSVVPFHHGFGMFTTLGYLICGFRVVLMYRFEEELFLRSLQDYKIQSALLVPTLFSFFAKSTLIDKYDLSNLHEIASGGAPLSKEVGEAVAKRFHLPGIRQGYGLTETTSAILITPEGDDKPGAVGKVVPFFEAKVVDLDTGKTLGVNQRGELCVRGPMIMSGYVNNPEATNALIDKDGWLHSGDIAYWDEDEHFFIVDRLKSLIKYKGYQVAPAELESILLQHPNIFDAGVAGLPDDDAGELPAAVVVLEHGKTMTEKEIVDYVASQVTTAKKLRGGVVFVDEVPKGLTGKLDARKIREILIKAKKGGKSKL
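Purified P. pyralis luciferase, 10 nM final, with Km-level 10 uM D-luciferin and 10 uM ATP in 50 mM Tris acetate pH 7.5, 10 mM Mg acetate, 0.01% Tween-20, 0.05% BSA; 6-point qHTS titration about 60 µM downward; luminescence read.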
ELG1 genotoxic = genotoxicity induction in ELG1-luciferase HEK293T cells; HEK293T ELG1-luciferase reporter, luminescence, 16 h; Potency, µM (doses to about 46 µM), for inactives: top-dose activity change, positive = activation, hits mostly activators; 1.3% of 330,000 active; AID 504466; further: % of control where 0% means no effect; nearly all actives have a fitted effect of over 60% in size
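Genotoxic stress is detected as increased luminescence from luciferase-tagged ELG1 in HEK293T cells, measured with ONE-Glo after a 16 hr treatment at 37 °C.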
Rab9 prom act = activates the Rab9 promoter. Potency, µM (doses to about 9.22 µM), for inactives: at the highest dose activation, negative = inhibition, usual class: activators. AID 485297. 2.8% of 320,000 active. Huh7 Rab9 promoter-luciferase reporter, luminescence, 24 h; further: % of control where 0% means no effect; nearly all actives have a fitted effect of over 60% in size
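Using Huh7 cells stably transfected with Rab9 promoter–luciferase, compounds were incubated 24 h at 37 °C, 5% CO2; luciferase luminescence was read 10 min after reagent addition.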
NPC1 promoter act = NPC1 promoter activation | Potency, µM (series often up to 9.22 µM), inactives show at the top dose activation, most hits filed as activators | Huh7 NPC1 promoter luciferase reporter, 24 h | AID 485313 | 2.4% of 320,000 active; further: % of control where 0% means no effect; nearly all actives have a fitted effect of over 60% in size
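Cells: Huh7 expressing luciferase under the NPC1 promoter, 1500/well. Seeded 2 h, compound added, incubated 24 h at 37 °C. Luciferase reagent, 10 min ambient, then luminescence.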
* hit, by the source's call; ? = inconclusive; · = no result shown; [ ] = another dose, or the depositor's remark. The list is not random: actives were taken first. Their share in the collection is about 7.4%. The call rests on the fitted dose curve; in most records, active means well fitted curve in the direction sought with a large enough effect; inconclusive means small, poorly fitted or top-dose-only effect, or another doubt; inactive means no such curve, though single readings can be large; an effect the other way counts as inactive or inconclusive. Potency means the concentration at half of the fitted maximal effect.

SMILES	SMN2 splice up	FLuc modulator	ELG1 genotoxic	Rab9 prom act	NPC1 promoter act
COc1ccc(Nc2oc(-c3ccc(Cl)cc3)nc2C#N)cc1	14µM*	2.7µM*	?	?	?
Cc1ccc(-n2ncc3c(=O)n(Cc4ccccc4C)cnc32)cc1C	-4%	-4%	·	·	·
COc1cccc(C(=O)Nc2ccccc2N2CCCC2)c1	-18%	3%	-1%	-6%	0%
O=C(Nc1ccccc1Cl)c1cc2ccccc2o/c1=N\O	·	2.1µM*	16µM*	2.5µM*	3.2µM*
COc1ccc(C(=O)O/N=C(\N)c2ccccc2)cc1	·	0.21µM*	1.8µM*	1.4µM*	0.5µM*
CC(C)c1ccc(-c2noc(SCC(=O)N3CCN(c4ccc(F)cc4)CC3)n2)cc1	·	-14%	·	·	·
COc1ccc(-c2cc(C(F)(F)F)nc(SCC(=O)NCCc3ccc(OC)c(OC)c3)n2)cc1	-6%	0%	·	·	·
COc1cc(/C=C2\CCc3c2nc2ccccc2c3C(=O)O)cc(OC)c1OC	·	0.85µM*	23µM*	3.5µM*	2µM*
O=[N+]([O-])c1ccc2nc(N3CCCC3)sc2c1	·	11µM*	?	3.5µM*	3.2µM*
Cc1ccc(-c2cnn3c(N4CCOCC4)cc(C)nc23)cc1	·	0.48µM*	?	-14%	-11%
COc1ccc(C)cc1NC(=O)CCc1c(C)nn(-c2ccc(N3CCCCC3)nn2)c1C	·	12µM*	4%	?	?
O=C(O)c1ccc(N/N=C/c2cc3cc4c(cc3nc2Cl)OCCO4)cc1	·	0.024µM*	1.2µM*	0.1µM*	0.28µM*
COc1ccc(NC(=O)c2ccc(NC(=O)CCS(=O)(=O)c3cccs3)cc2)cc1Cl	16µM*	5%	·	·	·
COc1cc2ccccc2nn1	·	5%	-3%	-3%	-6%
C/C(=N\Nc1nc(C)cc(-c2ccccc2)n1)c1ccc(O)cc1	·	4.3µM*	-3%	-31%	13%
CC(=O)c1cccc(NC(=O)c2cc(-c3ccco3)nc3ccccc23)c1	·	-17%	-17%	-4%	2%
O=C(NCc1ccccc1F)C1CCN(Cc2cc3ccccc3n2Cc2cccc(Cl)c2)CC1	·	-2%	·	·	·
O=C1CC(c2ccccc2)Cc2[nH]c(=O)c(C(=O)Nc3ccc(OC(F)(F)F)cc3)cc21 (stereo not given)	9%	-1%	·	·	·
CCN(c1ccc(OC)cc1)S(=O)(=O)c1nnc(NC(=O)C2CCCCC2)s1	·	1%	2%	-2%	-2%
Cc1ccc(NC(=O)CCC(=O)c2cccs2)cc1F	·	8.5µM*	18%	?	20%
COc1ccccc1NC(=O)Cn1c(SCC(=O)NCc2ccccc2)nc2ccccc21	·	-9%	·	·	·
Cc1ccc(NC(=O)c2cnn(-c3ccc(C)c(C)c3)c2C2CCN(C(=O)OC(C)(C)C)CC2)c(C)c1	19%	2%	·	·	·
CC(=O)Nc1ccccc1C(=O)C(=O)Nc1ccc(Cl)cc1	22µM*	-19%	?	2.5µM*	2.2µM*
CC(C)c1ccc(NC(=O)C2CC3CCC2C3)cc1 (stereo not given)	·	11µM*	21µM*	3.2µM*	3.5µM*
NC(=Nc1ccccc1)NC(=O)c1nc(Cl)c(N)nc1N	14µM*	·	·	?	?
SMILES	SMN2 splice up	FLuc modulator	ELG1 genotoxic	Rab9 prom act	NPC1 promoter act
CCOC(=O)Cc1csc(N/N=C\c2ccc(N(C)C)cc2)n1	·	2.4µM*	8%	29%	?
O=C(Cn1ncc2c3ccccc3n(Cc3ccc(Cl)cc3)c2c1=O)NCc1cccs1	7%	-2%	·	·	·
C/C(=N\Nc1ccccc1)c1cc2ccccc2oc1=O	·	21µM*	12%	25%	10%
CCc1ccc(-c2cn(-c3nc(C)cc(C)n3)c(=N)o2)cc1	2%	5.4µM*	-8%	0%	2%
COc1ccc(/C=C2\SC(=O)N(CCNC(=O)CCS(=O)(=O)c3ccc(C)cc3)C2=O)cc1	16µM*	9.5µM*	?	2.8µM*	?
CN1/C(=C\C=N\O)C(C)(C)c2ccccc21	-2%	0%	2%	-1%	8%
CCOC(=O)CSc1ccc(-c2nc3ccccc3[nH]2)cn1	·	12µM*	0%	-2%	-1%
Cc1nn(-c2ccc3ccccc3c2)c(=O)c2ccccc12	·	12µM*	?	?	2%
CCCCc1nnc(NC(=O)C2CCCO2)s1 (stereo not given)	35µM*	-2%[2.3 µM]	15%	28%	11%
Cc1ccc(-n2ncc3c(NCCCn4ccnc4)ncnc32)c(C)c1	-25%	0%	-2%	-7%	0%
Cc1ccc(C(=O)Nc2ccc(N3CCOCC3)nc2)cc1	-19%	-17%	8%	19%	19%
COc1ccc(-c2nc3ccccc3s2)cc1NC(=O)c1ccc(F)cc1	-6%	-1%	·	·	·
Fc1ccc(C2=NNC(=NCc3ccccc3)SC2)cc1F	?	?	13%	?	?
Cc1ccc(CNC(=O)C(Cc2ccccc2)NS(=O)(=O)c2cccs2)cc1 (stereo not given)	18µM*	-2%	-3%	-5%	2%
O=C(NCC(c1ccco1)N1CCCCC1)c1cc2c(s1)CCCC2 (stereo not given)	·	-16%	-1%	-5%	0%
O=S(=O)(c1cccc(-c2nnc(SCc3nc4ccccc4s3)o2)c1)N1CCOCC1	0%	19µM*	6%	?	?
CCOc1ccc(/C=C/C2=NNC(=O)CC2)cc1	11µM*	15µM*	18µM*	?	?
Cc1cc(O)cc(O)c1C(=O)OC1(C)C(=O)C=C2C=C(/C=C/CO)OC=C2C1=O (stereo not given)	10%	·	·	·	·
COc1ccc(C(=O)CC2(O)C(=O)N(Cc3ccccc3)c3ccc(Br)cc32)cc1 (stereo not given)	-6%	-10%	·	·	·
CCc1ccc(C(=O)NNC(=O)CN2C(=O)NC3(CCCC3)C2=O)cc1	·	15µM*	5%	0%	-4%
CN(C(=O)COc1ncnc2ccccc12)C1CCCCC1	·	·	0%	·	·
COc1ccc2cc(CCC(C)=O)ccc2c1	13µM*	?	·	?	?
Cc1ccc(-c2cc(-c3ccc(F)cc3)n[nH]2)c(O)c1	·	4.3µM*	?	4µM*	?
COc1ccc(-c2cc(C(=O)O)c(C)o2)cc1OC	0.63µM*	1.7µM*	?	0.32µM*	?
COc1ccc(-c2nc3c(c4c2C[C@H](c2ccccc2)OC4)CN(S(=O)(=O)c2ccc(C#N)cc2)CC3)c(C)c1	6%[9.22 µM]	·	·	·	·
SMILES	SMN2 splice up	FLuc modulator	ELG1 genotoxic	Rab9 prom act	NPC1 promoter act
CCN1CCN(Cc2c(O)ccc3c(C)c(-c4ccccc4)c(=O)oc23)CC1	·	4%	·	·	·
COc1ccc(-c2cn3c(n2)sc2cc(C(=O)Nc4ccc(C)cc4C)ccc23)cc1	·	-1%	·	·	·
CC1(C(=O)O)NCCc2cc(O)c(O)cc21 (stereo not given)	1%	·	·	·	·
Cc1ccc(Nc2c(-c3cccnc3)nc3ccc(Cl)cn23)cc1	-8%	5%	·	·	·
COCC(C)NC(=O)c1cc(-c2ccc(O)cc2)on1 (stereo not given)	9%	-20%	?	25%	27%
O=C(Cc1ccccc1F)Nc1nc(-c2cccnc2)cs1	7%	-6%	-8%	15%	1%
CC(NC(=O)Nc1ccc(Cl)cc1)c1ccc2c(c1)OCO2 (stereo not given)	·	-1%	-5%	4%	-4%
